Screening data as filed in PubChem BioAssay.
Compounds with a hit are over-represented: about 3.4% of the library has one in this group of screens.
HSF1 inhib: HSF1 inhibitors in luciferase reporter cells, primary screen, cell-based, NIH3T3, luminescence. NIH3T3-HGL HSE-luciferase, MG132-induced, luminescence 8 h; active compounds read low. activity change, negative = inhibition, % at 7.5 µM (by protocol). 0.77% of 300,000 active. AID 2098, 2009;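 active = more than half of replicate wells show activity change below -50%, luminescence cut by over half; inconclusive = some wells, but at most half, below -50%; inactive = no replicate well below -50%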;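 note: luciferase reports HSF-1 transcriptional activity via heat shock element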
HSF1 activator: HSF-1 activators, primary screen, NIH3T3-HGL cells, MG132 stress, luminescence, single point | 1.7% of 300,000 active | NIH3T3-HGL HSF-1 luciferase reporter, 8 h; 100% = twice DMSO control signal | AID 504408, 2011 | activation, % at 9 µM;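 active = mean replicate activation of at least 50% with a set share of replicates each reaching 50%; inconclusive = only one of those two conditions met; inactive = mean below 50% and too few replicates reaching it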
esBAF inh: Bmi1 luciferase reporter increase in mESCs, primary screen, esBAF inhibitor project, mouse ES cells, Bmi1 luciferase knock-in, single point; 24 h; 100% = twice the neutral-well signal; reporter increase, % at 12.5 µM; 2% of 350,000 active; AID 602393, 2012; in the data active = activation above about 40%; inconclusive = no clear call, values can overlap the other calls;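 note: a rise in the Bmi1 reporter signal indicates esBAF inhibition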
Vif imaging: HIV Vif self-association inhibitors, primary screen, imaging, HEK293T, single point | HEK293T cells, Vif self-association by quenched fluorescence, 24 h | inhibition, % at 7.49 µM | 0.35% of 340,000 active | AID 602346, 2012; in the data active = inhibition above about 50%, passing the limit was not always enough; inconclusive = no clear call, values can overlap the other calls; inactive = below about 31%
Hits are given with their value; n = inactive; u = inconclusive; x = no result shown.

SMILES	HSF1 inhib	HSF1 activator	esBAF inh	Vif imaging
CNC(=O)C[C@@H]1CC[C@@H]2[C@H](COc3ccc(NC(=O)NCc4ccccc4)cc3C(=O)N2C)O1	x	x	n	x
CN(C)CC(=O)Nc1ccc2c(c1)[C@H]1C[C@@H](CC(=O)N(C)C)O[C@@H](CO)[C@H]1O2	x	x	n	x
C[C@@H]1CN([C@H](C)CO)S(=O)(=O)c2ccc(C#C[C@@H](C)O)cc2O[C@@H]1CN(C)Cc1ccccc1	x	x	n	x
Cc1cccnc1NC(=O)Nc1ccc(Cl)cc1	n	n	71	n
CCCNC(=O)C[C@@H]1CC[C@H]2[C@H](COc3ccc(NC(=O)NC(C)C)cc3C(=O)N2C)O1	x	x	n	x
COc1ccc(NC(=S)N(Cc2ccc(N(C)C)cc2)Cc2ccco2)cc1	n	91	x	n
C/C(N)=C(/C#N)C(=O)CSc1nn(-c2ccc(Cl)cc2)c(=S)s1	n	99.3	x	n
CC1=NNC(=O)/C1=C\c1cn(-c2ccccc2)nc1-c1ccc(F)cc1	n	146.1	n	n
CCN(CC)c1nc(C)nc2c1cnn2CCc1ccccc1	n	57	80	n
C=CCOc1ccc(/C=C/C(=O)OCC(=O)NCC2CCCCC2)cc1	-68	n	n	n
CC1=CC(=NOC(=O)/C=C/c2ccccc2)C=C(C)C1=O	n	n	n	n
Cc1ccc(S(=O)(=O)N(C)C[C@H]2Oc3ncc(C#CC4(O)CCCC4)cc3C(=O)N([C@H](C)CO)C[C@H]2C)cc1	x	x	n	x
CN1[C@@H]2c3ccc(-c4cccc(F)c4)c(=O)n3C[C@@H]2[C@@H](CO)[C@@H]1C(=O)NC1CCCCC1	x	x	n	x
COc1cccc(CNC2CCCC2)c1	n	n	n	n
O=C(C[C@H]1CC[C@@H]2NC[C@@H](O)COC[C@H]2O1)NCCc1ccncc1	x	x	n	x
O=[N+]([O-])c1ccc(Nc2ccc(Cl)cc2)nc1	n	n	x	n
O=C(Nc1ccc(N2CCOCC2)c(Cl)c1)c1ccccc1F	n	n	103	n
O=[N+]([O-])c1ccc2oc(/C=C/c3ccc(O)cc3)nc2c1	x	x	42	n
Cc1ccc(CS(=O)(=O)c2ncc(Cl)c(C(=O)Nc3ccc(OC(F)F)cc3)n2)cc1	n	n	n	n
Cc1c(Cl)ccc2c1NC(=O)C21NC(CCC(N)=O)[C@H]2C(=O)N(c3ccc(Cl)cc3)C(=O)[C@H]21 (some centres not stated)	n	56	n	n
COc1ccc(C(=O)/C(=C/c2cccs2)c2nc3ccccc3o2)cc1	n	n	n	x
CO[C@@H]1CN(C)C(=O)c2ccc(NC(=O)C3CC3)cc2OC[C@H](C)N(C(=O)c2ccccc2F)C[C@@H]1C	x	x	n	x
CNC[C@H]1Oc2ccc(NC(=O)Cc3ccccc3)cc2C(=O)N([C@H](C)CO)C[C@@H]1C	x	x	n	x
COc1ccc2c(C)nc(Nc3nc(-c4ccccc4)cc(=O)[nH]3)nc2c1	n	94.6	n	n
Oc1ccc2ccccc2c1C=NNc1ccccn1	70	70	x	n
SMILES	HSF1 inhib	HSF1 activator	esBAF inh	Vif imaging
CN1C(=O)c2cc(NC(=O)c3cscn3)ccc2OC[C@@H]2O[C@@H](CC(=O)N3CCCCC3)CC[C@@H]21	x	x	n	x
CS(=O)(=O)Nc1ccc2c(c1)[C@H]1C[C@H](CC(=O)N3CCOCC3)O[C@H](CO)[C@H]1O2	x	x	n	x
COc1cc(C(C)=O)ccc1OCC(=O)NCC1(N2CCCCC2)CCCCC1	n	n	x	51.0
COc1cc2c(cc1OC)C(c1cc(Br)ccc1F)N(C(=O)CCl)CC2 (configuration not stated)	-97	n	n	n
CCc1ccc(C(=O)Cn2ncc(Cl)c(Cl)c2=O)cc1	-80	n	n	n
CCNC(=O)[C@H]1[C@H](CO)[C@H]2Cn3c(ccc(C4=CCCC4)c3=O)[C@H]2N1CC1CC1	x	x	n	x
O=C(C1=C[C@H](c2ccc(C(F)(F)F)cc2)C[C@H](OCCCCO)O1)N1CCN(Cc2ccc3c(c2)OCO3)CC1	-70	n	n	n
CCCC#Cc1cnc2c(c1)C(=O)N([C@@H](C)CO)C[C@@H](C)[C@@H](CN(C)Cc1ccc(F)cc1)O2	x	x	n	x
C[C@@H]1CN([C@@H](C)CO)C(=O)Cc2cc(NC(=O)C3CCCCC3)ccc2O[C@@H]1CN(C)S(C)(=O)=O	x	x	n	x
O=C(CSc1nc2ccccc2n1CC(=O)N1CCCCC1)N1CCCCC1	n	n	n	n
CCOc1c(OC(C)=O)ccc(/C=C/c2ccc3cccc(OC(C)=O)c3n2)c1[N+](=O)[O-]	n	n	66.4	x
COc1ccc(-n2ncc3c(NCc4cccs4)ncnc32)cc1	n	n	107	n
CCC(=O)Nc1c(C(=O)Nc2ccc3c(c2)OCCO3)oc2ccccc12	n	n	x	n
O=C(CC1CC1)N1CC[C@H]2[C@H](CO)Nc3ccc(-c4ccc(F)cc4)cc3[C@H]21	x	x	n	x
COc1ccc(-c2c(C)nn(-c3ccccc3)c2N)cc1	n	n	63	n
CSc1ccccc1OCc1cc(C(=O)N(C)Cc2ccc3nsnc3c2)no1	n	n	n	n
CC(=O)NCCN=C(C)c1sc2ccccc2c1O	n	n	41	n
CC(NS(=O)(=O)c1ccc(Br)cc1)C(=O)NCc1ccco1 (configuration not stated)	n	n	x	n
C[C@@H]1CCCCO[C@H](CN(C)S(=O)(=O)c2ccccc2)[C@H](C)CN([C@H](C)CO)C(=O)c2cc(NS(=O)(=O)c3cn(C)cn3)ccc2O1	x	x	n	x
CC(=O)Nc1ccc(NC(=O)CCn2nnc3ccccc32)cc1	n	n	n	n
COc1cc(CNC2CCCC2)cc(OC)c1	n	59.3	n	n
CN(C)c1ccc(NC(=O)c2sc(SCC(=O)Nc3ccc(Br)cc3)nc2N)cc1	n	n	x	n
C[C@@H]1CN([C@H](C)CO)C(=O)Cc2cc(NC(=O)CCN3CCOCC3)ccc2O[C@@H]1CN(C)Cc1ccc(-c2ccccc2)cc1	x	x	n	x
CCn1c(=O)c([N+](=O)[O-])c(NCCN(C)C)c2ccccc21	n	n	x	n
COc1cc(/C=C/C(=O)N2C(=O)c3cccc(N)c3C2=O)cc(OC)c1OC	n	130	n	u
N#C/C(=C\c1cn(Cc2ccccc2C#N)c2ccccc12)C(=O)NCc1cccs1	n	n	x	x
COc1ccccc1-c1cnc2c(c1)C(=O)N([C@@H](C)CO)C[C@H](C)[C@H](CN(C)C(=O)CC1CC1)O2	x	x	n	x
CO[C@@H]1CN(C)C(=O)c2cc(NC(=O)C3CCCC3)ccc2OC[C@@H](C)N(CCC(F)(F)F)C[C@H]1C	x	x	n	x
